This note sets out measurements from PubChem BioAssay.

Several values for one entry are separate records, joined by “and”; a condition that tells them apart may be missing. Identical values can stand only once. Activity calls are given as the source filed them.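 Rule for the calls, unless noted: active = inhibition at or above 50% relative to wild type and mutant plate controls; inactive = inhibition below 50%.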

Assay [1] can be described thus: inhibitors of TNFa-induced NFkB p65 translocation, primary screen, imaging, HUVEC, MLSMR starter and 10KST1 sets (AID 438;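 active = inhibition above 20% together with a positive visual image hit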;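 note: compound added about 3h40 before a 20 min TNFalpha stimulation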;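 for inhibition: signal is the nuclear over cytoplasmic p65 intensity ratio per well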). Particulars: HUVEC TNFa-induced p65 nuclear translocation; cell count: measured here: nuclei count (cytotoxicity indicator), at 2.08 µM unless noted; inhibition: at 2 µM, stronger effect = higher value unless noted.
Assay [2] can be described thus: inhibitors of mutant huntingtin aggregation, primary screen, imaging, exon1htt(103Q)mCFP cells, high-content imaging (AID 483;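 active = visual image review flags a hit and inhibition of aggregation exceeds 20%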;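 note: compound exposure lasted 3 days before fixation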;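 for nuclei count: percent of the per-plate median nuclei count of sample wells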). Particulars: exon1htt(103Q)mCFP cell line, aggregate imaging, at 2 µM; inhibition of aggregation: stronger effect = higher value; nuclei count: measured here: cell count, toxicity.
Assay [3] is described as follows: inhibitors of E-selectin induction by TNFa, primary screen, imaging, HUVEC, immunofluorescence, MLSMR starter and 10KST1 sets (AID 487;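 active = visually confirmed hit in the image check and inhibition above 20%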;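 for inhibition: signal is fraction of cell area covered by stained E-selectin grains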;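 for nuclei count: 100% = median nuclei count of all wells on the same plate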). Particulars: HUVEC TNFalpha-induced E-selectin immunofluorescence imaging, at 2 µM; inhibition: stronger effect = higher value; nuclei count: measured here: cell number, toxicity.
A short description of assay [4]: DUSP6 inhibitors restoring Erk phosphorylation by chemical complementation, primary imaging in DUSP6-transfected HeLa (AID 609;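 active = compounds giving at least 50% inhibition in the cell-based MKP-3 phosphatase rescue imaging test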;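 for inhibition: phospho-Erk level distribution per well compared with pooled transfected vehicle control wells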). The note with it: HeLa MKP-3 transfected, phospho-Erk imaging KS statistic, at 10 µM.
Assay [5] has as its target Dual specificity protein phosphatase 6 (Homo sapiens) (UniProt Q16828). The assay is described as above. Particulars: HeLa MKP-3 transfected, phospho-Erk imaging KS statistic, at 10 µM, stronger effect = higher value.
In assay [6] the target is Voltage-gated potassium channel subunit beta-2 (Rattus norvegicus) (UniProt P62483). Description: KvBeta enzyme negative modulators, primary screen, biochemical, NADPH fluorescence (AID 622;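 active = fluorescence slope higher than the sample average by over 3 SD, cut at about -0.22 in these data, passing the limit was not always enough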;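 note: slope of raw intensity against log time taken from 70 to 1610 s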). Particulars: recombinant KvBeta, 4-cyanobenzaldehyde reduction, at 10 µM, stronger effect = higher value.
Chain of Voltage-gated potassium channel subunit beta-2 (Rattus norvegicus) (P62483 whole entry, looked up): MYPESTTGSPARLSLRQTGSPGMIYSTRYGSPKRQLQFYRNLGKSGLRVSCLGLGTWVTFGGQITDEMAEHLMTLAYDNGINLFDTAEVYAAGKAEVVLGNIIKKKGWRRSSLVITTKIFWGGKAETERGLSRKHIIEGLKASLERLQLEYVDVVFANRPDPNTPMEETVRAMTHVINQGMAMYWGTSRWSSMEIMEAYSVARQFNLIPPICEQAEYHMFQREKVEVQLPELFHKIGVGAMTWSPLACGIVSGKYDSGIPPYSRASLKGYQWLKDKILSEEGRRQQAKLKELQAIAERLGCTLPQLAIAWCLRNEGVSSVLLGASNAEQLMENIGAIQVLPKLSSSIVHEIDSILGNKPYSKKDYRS
For assay [7] the target is unchanged. Description: KvBeta positive modulators, primary screen, biochemical, NADPH fluorescence (AID 623;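 active = NADPH fluorescence slope more negative than the mean of all samples by about 3 SD, 99.7% confidence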;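 note: fluorescence intensity change per second fitted from 20 to 320 s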). Particulars: Recombinant KvBeta, NADPH fluorescence decrease slope, 10 min; at 10 µM; stronger effect = lower value.
For assay [8], the target named is Alpha-2C adrenergic receptor (Homo sapiens) (UniProt P18825). Description: modulators of alpha2C/GIRK thallium flux, primary screen, cell-based, HEK293 alpha2C/GIRK1/2 (AID 624;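 active = fluorescence slope after compound addition differing from the mean of all screened samples at 99.7% confidence, in either direction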;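 note: slope of fluorescence ratio to pre-addition baseline per second over 15 to 24 s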). Particulars: thallium flux BTC fluorescence, at 10 µM, actives lie on both sides.
Chain of Alpha-2C adrenergic receptor (Homo sapiens) (P18825 whole entry, looked up): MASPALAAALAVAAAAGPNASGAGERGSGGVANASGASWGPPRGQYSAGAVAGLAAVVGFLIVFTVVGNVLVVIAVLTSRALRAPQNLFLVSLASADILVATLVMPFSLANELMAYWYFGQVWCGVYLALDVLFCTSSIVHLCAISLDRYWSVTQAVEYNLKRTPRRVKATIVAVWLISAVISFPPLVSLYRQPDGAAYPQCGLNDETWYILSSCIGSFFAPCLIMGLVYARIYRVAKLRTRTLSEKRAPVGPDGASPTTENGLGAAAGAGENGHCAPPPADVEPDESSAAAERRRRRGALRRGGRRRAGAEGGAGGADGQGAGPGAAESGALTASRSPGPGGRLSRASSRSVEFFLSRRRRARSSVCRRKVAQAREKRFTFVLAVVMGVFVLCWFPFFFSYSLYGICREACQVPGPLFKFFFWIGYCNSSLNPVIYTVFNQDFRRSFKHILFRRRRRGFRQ
Assay [9] is described as follows: inhibitors of Chlamydomonas gravitaxis, primary screen, whole organism, Chlamydomonas reinhardtii, WT vs cilia-less mutant, absorbance, 96-well (AID 463189).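 Note: 0% = wild type cc124 cells in DMSO and 100% = ciliumless bld1 mutant cells.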 The note with it: OD600 absorbance, 2 days, at 10 µM, stronger effect = higher value.
A short description of assay [10]: inhibitors of Sendai virus-induced IRF3 signaling, primary screen, TLR/RLR signaling modifier project, cell-based, Sendai virus stimulus, luciferase, 10K MLSCN set (AID 602276;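 active = inhibition at or above 50% at 10 µM; inactive = inhibition below 50%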;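 note: firefly luciferase from ISG56 promoter only with Renilla not read in this screen; 0% = Sendai virus plus DMSO and 100% = medium plus DMSO without virus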). The note with it: HEK293 RL24 IRF3 luciferase reporter, at 10 µM, stronger effect = higher value. (In a reporter assay the amount or activity of a reporter protein is the signal.)
Assay [11] can be described thus: inhibitors of poly I:C-induced TLR3 signaling, primary screen, cell-based, poly I:C stimulus, luciferase, 10K MLSCN set (AID 602277;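 active = inhibition of the reporter signal at or above 50%; inactive = inhibition below 50%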). Particulars: HEK293-TLR3 RL24 IRF3 luciferase reporter, at 10 µM, stronger effect = higher value.
The nature of assay [12]: inhibitors of larval lipid processing in zebrafish, primary screen, whole organism, PED6 fluorescence, gall bladder and intestine (AID 686;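 active = a full or partial loss of lipid-probe fluorescence in the fish gall bladder, intestine or both, judged by eye; inactive = no fluorescence loss, or compound toxic to the fish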;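 note: larvae 5 to 7 days old with five fish per well; signal comes from phospholipase A2 cleavage of quenched PED6 carried via bile; overnight exposure to compound and PED6 before scoring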). The note with it: Zebrafish larvae PED6 lipid processing, fluorescence scoring.
Assay [13] concerns the target Muscarinic acetylcholine receptor M4 (Homo sapiens) (UniProt P08173). Description: compounds altering M4/GIRK thallium flux, either direction, primary screen, M4 allosteric agonist project, cell-based, HEK293 M4/GIRK, BTC-AM (AID 625;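 active = fluorescence slope after compound addition differing from the mean of all tested samples at 99.7% confidence, mostly higher but some lower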;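 note: thallium influx through GIRK channels coupled to M4 in HEK293 cells with BTC-AM dye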). Particulars: at 10 µM, actives lie on both sides.
The mark [14] stands for this setting: measured here: cell density z-score.
[15] abbreviates: measured here: nuclear c-Myc green intensity z-score.
Where [16] appears, read: measured here: nuclear pErk red intensity z-score, stronger effect = higher value.

What is called inhibition is the change of the read-out against control, counted positive when it falls.

Chain of Dual specificity protein phosphatase 6 (Homo sapiens) (Q16828 whole entry, looked up): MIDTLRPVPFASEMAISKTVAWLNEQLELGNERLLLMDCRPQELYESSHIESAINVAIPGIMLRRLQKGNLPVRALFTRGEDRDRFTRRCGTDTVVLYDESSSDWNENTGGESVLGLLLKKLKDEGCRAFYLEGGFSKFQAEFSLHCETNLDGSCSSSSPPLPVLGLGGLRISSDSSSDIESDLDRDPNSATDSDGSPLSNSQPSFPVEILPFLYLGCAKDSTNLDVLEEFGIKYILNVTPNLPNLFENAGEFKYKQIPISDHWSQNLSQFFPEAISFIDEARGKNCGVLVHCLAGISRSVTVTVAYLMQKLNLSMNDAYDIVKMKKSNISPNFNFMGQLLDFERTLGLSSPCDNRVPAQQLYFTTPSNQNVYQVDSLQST
Chain of Muscarinic acetylcholine receptor M4 (Homo sapiens) (P08173 whole entry, looked up): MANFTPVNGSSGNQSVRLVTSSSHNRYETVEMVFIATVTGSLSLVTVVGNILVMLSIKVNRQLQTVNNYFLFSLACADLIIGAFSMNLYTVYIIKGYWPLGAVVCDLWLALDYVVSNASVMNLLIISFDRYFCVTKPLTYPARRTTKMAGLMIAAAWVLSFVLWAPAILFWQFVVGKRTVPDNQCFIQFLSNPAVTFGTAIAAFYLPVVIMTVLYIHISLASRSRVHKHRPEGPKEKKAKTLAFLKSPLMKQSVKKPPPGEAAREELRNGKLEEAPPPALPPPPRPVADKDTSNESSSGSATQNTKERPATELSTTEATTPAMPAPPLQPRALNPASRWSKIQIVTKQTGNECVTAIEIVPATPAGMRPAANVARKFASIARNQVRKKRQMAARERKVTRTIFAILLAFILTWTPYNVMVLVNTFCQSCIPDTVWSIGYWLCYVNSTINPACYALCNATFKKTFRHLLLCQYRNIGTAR

Take `c1ccc2c3c([nH]c2c1)CNCC3`: in assay [1], the cell count was determined as 485. For the same molecule, the inhibition in [1] is -1.2% (inactive); in [3] it was -84.5% (inactive); in [5] it was 23.4% (inactive); in assay [9], 24.5% (inactive); in assay [10], 4.35% (inactive); in assay [11], 51.6% (active). Moreover, the inhibition of aggregation in [2] is 3.2% (inactive). Moreover, the nuclei count was determined as 92.7% in [2] and 114% in assay [3]. Further, the z-score was 0.136 in [4] (setting [14]), -0.573 in assay [4] (setting [15]) and -0.521 in assay [4] (setting [16]). In assay [6], the fluorescence slope is -0.459 (inactive). The NADPH fluorescence slope in assay [7] is -6.4e-05 (inactive). The slope in [8] is 0.00455 (inactive).

Consider `C[C@@]1(CO)[C@H](O)CC[C@@]2(C)[C@H]1CC[C@H]1C[C@@H]3C[C@@]12CC[C@]3(O)CO`, for which the cell count in assay [1] came out at 629. For the same molecule, the inhibition is -4.1% (inactive) in assay [1]; -34.7% (inactive) in assay [3]; 1.48% (inactive) in [5]; -7.52% (inactive) in assay [9]; -34.2% (inactive) in [10]; 49.2% (inactive) in assay [11]. The inhibition of aggregation in assay [2] is -9.1% (inactive). Also, the nuclei count in assay [2] amounted to 9.1%; in [3], 113%. In addition, the z-score in assay [4] (setting [14]) was 0.71; in assay [4] (setting [15]), -0.0811; in assay [4] (setting [16]), -0.673. Also, the fluorescence slope in [6] was -0.469 (inactive). Also, the NADPH fluorescence slope in assay [7] was -5.6e-05 (inactive). In addition, the slope in assay [8] is 0.00555 (inactive). In [12], the outcome was inactive.

`C[N+]1(C)CCN(c2ccccc2)CC1` displayed a cell count in [1] of 637. The inhibition is -3.4% (inactive) in assay [1]; -66.8% (inactive) in [3]; 19% (inactive) in [5]; 7.37% (inactive) and 14.5% (inactive) in [9]; 0.511% (inactive) in assay [10]; 51.8% (active) in assay [11]. Also, the inhibition of aggregation in [2] was -27% (inactive). Also, the nuclei count worked out at 102% in assay [2] and 118% in assay [3]. For the same molecule, the z-score in assay [4] (setting [14]) is 1.65; in [4] (setting [15]) it was -1.1; in assay [4] (setting [16]), -0.542. Moreover, the fluorescence slope in assay [6] was -0.439 (inactive). Also, the NADPH fluorescence slope in assay [7] was -4.1e-05 (inactive). In addition, in assay [8], the slope is 0.00481 (inactive). For the same molecule, the outcome in assay [12] was inactive.

`Nc1ccc(C2(c3ccc(N)cc3)CN3CCC2CC3)cc1` yielded a cell count in [1] of 688. The inhibition in [1] is -0.7% (inactive); in assay [3], -49.8% (inactive); in assay [5], 1.12% (inactive); in assay [9], 8.44% (inactive); in [10] it was 2.43% (inactive); in [11], 13.5% (inactive). The inhibition of aggregation in [2] is 1.5% (inactive). Also, the nuclei count turned out to be 104% in [2] and 138% in assay [3]. Moreover, the z-score in assay [4] (setting [14]) is -0.8; in [4] (setting [15]), 0.409; in assay [4] (setting [16]) it was -0.625. In addition, the fluorescence slope in assay [6] is -0.502 (inactive); in assay [13], 0.00533 (inactive). In addition, the NADPH fluorescence slope in assay [7] is -3e-05 (inactive). In assay [8], the slope was 0.00562 (inactive). For the same molecule, the outcome in assay [12] was inactive.

In [1], `Clc1ccc(COC(Cn2ccnc2)c2ccc(Cl)cc2Cl)cc1` (stereo not given) showed a cell count of 571. Besides, the inhibition in assay [1] is -2% [at 2 µM, stronger effect = higher value, 0% TNFa-plus-vehicle, 100% no-TNFa wells] (inactive); in assay [3], -14.8% (inactive); in assay [5], 13.3% [cells stimulated with TPA for 15 min] (inactive); in [9] it was 41.7% (inactive); in assay [10], 22.8% (inactive); in [11] it was 32.2% (inactive). Also, the inhibition of aggregation in assay [2] was -19.8% (inactive). The values for the nuclei count in assay [2] and in assay [3] were 61.4% and 106%, respectively. Moreover, the z-score was 0.542 in [4] (measured here: cell density z-score, cells stimulated with TPA for 15 min); 1.67 in [4] (measured here: nuclear c-Myc green intensity z-score, cells stimulated with TPA for 15 min); -0.914 in assay [4] (measured here: nuclear pErk red intensity z-score, stronger effect = higher value, cells stimulated with TPA for 15 min). In addition, the fluorescence slope in [6] was -0.51 (inactive). Also, the NADPH fluorescence slope in assay [7] was 4.6e-06 (inactive). The slope in assay [8] is 0.00388 (inactive). In assay [12], the outcome was “inactive; toxic [screened at 20 µM (by protocol)]”.
